From PubChem BioAssay (EPA / NIEHS)
The source made the active and inactive calls. Rule for the calls: active = hit-call score of the fitted dose curve at least 0.9, where 1 is the maximum; inactive = score below 0.9.

Key:
Conditions in all cases: mRNA level, 48 h; actives raise or lower the signal
[1] = read-out: Hypoxia-inducible factor 1-alpha (Homo sapiens) (UniProt Q16665); assay: LTEA_HepaRG_HIF1A: Life Technologies and Expression Analysis (LTEA) Assay for Hypoxia-inducible factor 1 (HIF1A) Trancription factor using HepaRG (AID 2283503)
Summary of the method: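 Differentiated HepaRG cells in serum-free induction medium exposed 48 h, in duplicate, to 8-point half-log series from 100 uM in 0.5% DMSO. HIF1A mRNA measured by TaqMan qRT-PCR, normalized to ACTB/GAPDH/POLR2A, fitted bidirectionally versus DMSO.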

[2] = read-out: 3-Hydroxy-3-Methylglutaryl-CoA Synthase 2 (HMGCS2), HMGCS2 (gene 3158); assay: LTEA_HepaRG_HMGCS2: Life Technologies and Expression Analysis (LTEA) Assay for 3-Hydroxy-3-Methylglutaryl-CoA Synthase 2 (HMGCS2) using HepaRG (AID 2283504)
Summary of the method: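 HepaRG, plated 48 h then switched to serum-free induction media; cmpd 8-pt, max 100 uM, 1/2-log, 0.5% DMSO, n=2, 48 h. HMGCS2 mRNA by Fluidigm TaqMan qRT-PCR, ACTB/GAPDH/POLR2A norm; bidirectional fit vs DMSO.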

HGF (gene 3082) = assay: LTEA_HepaRG_HGF: Life Technologies and Expression Analysis (LTEA) Assay for Hepatocyte Growth Facto (HGF) using HepaRG (AID 2283505)
Summary of the method: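 Read-out is HGF transcript level by qRT-PCR, normalized to three housekeeping genes, fitted bidirectionally against 0.5% DMSO vehicle. Human HepaRG cells received test chemicals for 48 h at up to 100 uM.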

[3] = read-out: Insulin Like Growth Factor 1 (IGF1), IGF1 (gene 3479); assay: LTEA_HepaRG_IGF1: Life Technologies and Expression Analysis (LTEA) Assay for Insulin Like Growth Factor 1 (IGF1) using HepaRG (AID 2283506)
Summary of the method: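 HepaRG, plated 48 h, then switched to serum-free induction media; test chemical 8-pt half-log from 100 uM (0.5% DMSO), duplicate, 48 h. Lysis in RLT, TaqMan qRT-PCR, norm. ACTB/GAPDH/POLR2A. Bidirectional fit vs DMSO.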

[4] = read-out: Intercellular Adhesion Molecule 1 (ICAM1), ICAM1 (gene 3383); assay: LTEA_HepaRG_ICAM1: Life Technologies and Expression Analysis (LTEA) Assay for Intercellular Adhesion Molecule 1 (ICAM1) using HepaRG (AID 2283507)
Summary of the method: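 Readout is qRT-PCR mRNA level, normalized to three housekeeping genes and fitted bidirectionally against 0.5% DMSO vehicle. Human HepaRG cultures received compound for 48 h, top concentration 100 uM with half-log dilutions.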

[5] = read-out: Insulin-like growth factor-binding protein 1 (IGFBP1), IGFBP1 (gene 3484); assay: LTEA_HepaRG_IGFBP1: Life Technologies and Expression Analysis (LTEA) Assay for Insulin-like growth factor-binding protein 1 (IGFBP1) using HepaRG (AID 2283508)
Summary of the method: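 Thawed HepaRG cells are plated for 48 h, switched to serum-free induction medium, then dosed in duplicate for another 48 h (100 uM top, half-log steps). Lysates in RLT go to qRT-PCR, and gain or loss of signal is fitted relative to vehicle.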

[6] = read-out: Interleukin 6 Receptor (IL6R), IL6R (gene 3570); assay: LTEA_HepaRG_IL6R: Life Technologies and Expression Analysis (LTEA) Assay for Interleukin 6 Receptor (IL6R) using HepaRG (AID 2283510);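 for AC50: TaqMan qRT-PCR signal normalized to ACTB GAPDH and POLR2A housekeeping genes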
Summary of the method: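 Readout is IL6R transcript level by TaqMan qRT-PCR, normalized to three housekeeping genes and fitted bidirectionally against 0.5% DMSO controls. Human HepaRG cells received chemicals for 48 h in serum-free induction medium, highest concentration 100 uM.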

[7] = read-out: Potassium channel subfamily K member 1 (KCNK1), KCNK1 (gene 3775); assay: LTEA_HepaRG_KCNK1: Life Technologies and Expression Analysis (LTEA) Assay for Potassium channel subfamily K member 1 (KCNK1) using HepaRG (AID 2283511)
Summary of the method: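 Differentiated human HepaRG cells in serum-free induction medium were exposed in duplicate for 48 h to 8 half-log concentrations up to 100 uM in 0.5% DMSO. KCNK1 mRNA was measured by TaqMan qRT-PCR, normalized to ACTB, GAPDH and POLR2A, and fitted bidirectionally versus DMSO.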

[8] = read-out: Keratin 19 (KRT19), KRT19 (gene 3880); assay: LTEA_HepaRG_KRT19: Life Technologies and Expression Analysis (LTEA) Assay for Keratin 19 (KRT19) using HepaRG (AID 2283512)
Summary of the method: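 KRT19 transcript levels, measured by Fluidigm qRT-PCR against three housekeeping genes, are fitted for gain or loss of signal relative to DMSO. Human HepaRG cells receive test chemicals (top 100 uM, half-log steps, 0.5% DMSO) for 48 hours.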

[9] = read-out: JUN Transcription Factor, JUN (gene 3725); assay: LTEA_HepaRG_JUN: Life Technologies and Expression Analysis (LTEA) Assay for JUN Transcription Factor using HepaRG (AID 2283513)
Summary of the method: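 Cells plated 48 h, medium switched to serum-free induction medium, then dosed 48 h (100 uM top, half-log dilutions, 0.5% DMSO). RNA isolated; JUN measured by qRT-PCR against three housekeeping genes; gain or loss fitted relative to DMSO.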

[10] = read-out: Lipase C (LIPC), LIPC (gene 3990); assay: LTEA_HepaRG_LIPC: Life Technologies and Expression Analysis (LTEA) Assay for Lipase C (LIPC) using HepaRG (AID 2283514)
Summary of the method: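 Differentiated human HepaRG cells in serum-free induction medium were exposed in duplicate for 48 h to eight concentrations (top 100 uM, half-log steps, 0.5% DMSO). LIPC mRNA was quantified by TaqMan qRT-PCR, normalized to ACTB, GAPDH and POLR2A, with bidirectional fitting versus DMSO.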

[11] = read-out: Lipoprotein lipase (LPL), LPL (gene 4023); assay: LTEA_HepaRG_LPL: Life Technologies and Expression Analysis (LTEA) Assay for Lipoprotein lipase (LPL) using HepaRG (AID 2283515)
Summary of the method: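 Differentiated human HepaRG cells in serum-free induction medium were exposed in duplicate for 48 h to eight half-log concentrations (top 100 uM) in 0.5% DMSO. LPL mRNA was quantified by TaqMan qRT-PCR, normalized to ACTB, GAPDH and POLR2A.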

[12] = read-out: MicroRNA 122 (MIR122), gene 406906; assay: LTEA_HepaRG_MIR122: Life Technologies and Expression Analysis (LTEA) Assay for MicroRNA 122 (MIR122) using HepaRG (AID 2283516); note: the transcript read is the microRNA miR-122
Summary of the method: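 HepaRG plated 48 h, switched to serum-free induction medium, then treated in duplicate for 48 h (100 uM top, half-log steps, 0.5% DMSO vehicle). RNA isolated, qRT-PCR performed, concentration-response fitted both directions relative to DMSO.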

[13] = read-out: matrix metalloproteinase-10 (MMP10), MMP10 (gene 4319); assay: LTEA_HepaRG_MMP10: Life Technologies and Expression Analysis (LTEA) Assay for matrix metalloproteinase-10 (MMP10) using HepaRG (AID 2283517)
Summary of the method: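 HepaRG, collagen I, ~100,000 cells/well; serum-free induction medium; 48 h exposure, duplicate, 8-pt half-log to 100 uM, 0.5% DMSO. Readout: TaqMan qRT-PCR, normalized to ACTB/GAPDH/POLR2A; bidirectional fit vs DMSO.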

MYC, MYC (gene 4609) = assay: LTEA_HepaRG_MYC: Life Technologies and Expression Analysis (LTEA) Assay for MYC using HepaRG (AID 2283518)
Summary of the method: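 HepaRG, ~100,000 cells/well, collagen I; 48 h plating; serum-free induction medium; 48 h dosing, duplicate, 100 uM top, half-log, 0.5% DMSO; total RNA → qRT-PCR MYC; gain/loss fit vs DMSO.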

[14] = read-out: matrix metalloproteinase-3 (MMP3), MMP3 (gene 4314); assay: LTEA_HepaRG_MMP3: Life Technologies and Expression Analysis (LTEA) Assay for matrix metalloproteinase-3 (MMP3) using HepaRG (AID 2283519)
Summary of the method: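 Differentiated human HepaRG cells, plated 48 h on collagen I, were exposed in duplicate for 48 h in serum-free induction medium to eight half-log concentrations up to 100 uM in 0.5% DMSO. MMP3 mRNA was quantified by TaqMan qRT-PCR, normalised to ACTB, GAPDH and POLR2A.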

[15] = read-out: Paternally Expressed 10 (PEG10), PEG10 (gene 23089); assay: LTEA_HepaRG_PEG10: Life Technologies and Expression Analysis (LTEA) Assay for Paternally Expressed 10 (PEG10) using HepaRG (AID 2283520)
Summary of the method: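 HepaRG, 48 h post-plating → serum-free induction medium → 48 h chemical exposure (duplicate, 8-pt, max 100 uM, half-log, 0.5% DMSO) → lysis in RLT → TaqMan qRT-PCR for PEG10, ACTB/GAPDH/POLR2A normalisation.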

[16] = read-out: Nuclear factor NF-kappa-B p105 subunit (Homo sapiens) (UniProt P19838); assay: LTEA_HepaRG_NFKB1: Life Technologies and Expression Analysis (LTEA) Assay for Nuclear Factor Kappa B Subunit 1 (NFKB1) using HepaRG (AID 2283521);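 note: TaqMan qRT-PCR transcript normalised to ACTB GAPDH and POLR2A housekeeping genes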
Summary of the method: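 NFKB1 transcript was measured by TaqMan qRT-PCR on Fluidigm arrays, normalised to three housekeeping genes and fitted in both directions against 0.5% DMSO. HepaRG cells were dosed in duplicate for 48 h in serum-free induction medium, eight half-log steps from 100 uM.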

[17] = read-out: Protein phosphatase 2A (PPP2R4), PTPA (gene 5524); assay: LTEA_HepaRG_PPP2R4: Life Technologies and Expression Analysis (LTEA) Assay for Protein phosphatase 2A (PPP2R4) using HepaRG (AID 2283522)
Summary of the method: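 Readout is PPP2R4 transcript level by microfluidic qRT-PCR after 48 h chemical treatment of human HepaRG liver cells. Concentrations spanned 100 uM downward in half-log steps; gain or loss of signal was fitted relative to DMSO.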

[18] = read-out: Interleukin 6 (IL6), IL6 (gene 3569); assay: LTEA_HepaRG_IL6: Life Technologies and Expression Analysis (LTEA) Assay for Interleukin 6 (IL6) using HepaRG (AID 2283509)
Summary of the method: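 Differentiated human HepaRG cells, plated 48 h then switched to serum-free induction medium, were exposed in duplicate for 48 h to eight half-log concentrations up to 100 uM in 0.5% DMSO. IL6 mRNA measured by qRT-PCR, normalized to ACTB/GAPDH/POLR2A.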

Measured: AC50

Chain of Hypoxia-inducible factor 1-alpha (Homo sapiens) (Q16665 whole entry, looked up): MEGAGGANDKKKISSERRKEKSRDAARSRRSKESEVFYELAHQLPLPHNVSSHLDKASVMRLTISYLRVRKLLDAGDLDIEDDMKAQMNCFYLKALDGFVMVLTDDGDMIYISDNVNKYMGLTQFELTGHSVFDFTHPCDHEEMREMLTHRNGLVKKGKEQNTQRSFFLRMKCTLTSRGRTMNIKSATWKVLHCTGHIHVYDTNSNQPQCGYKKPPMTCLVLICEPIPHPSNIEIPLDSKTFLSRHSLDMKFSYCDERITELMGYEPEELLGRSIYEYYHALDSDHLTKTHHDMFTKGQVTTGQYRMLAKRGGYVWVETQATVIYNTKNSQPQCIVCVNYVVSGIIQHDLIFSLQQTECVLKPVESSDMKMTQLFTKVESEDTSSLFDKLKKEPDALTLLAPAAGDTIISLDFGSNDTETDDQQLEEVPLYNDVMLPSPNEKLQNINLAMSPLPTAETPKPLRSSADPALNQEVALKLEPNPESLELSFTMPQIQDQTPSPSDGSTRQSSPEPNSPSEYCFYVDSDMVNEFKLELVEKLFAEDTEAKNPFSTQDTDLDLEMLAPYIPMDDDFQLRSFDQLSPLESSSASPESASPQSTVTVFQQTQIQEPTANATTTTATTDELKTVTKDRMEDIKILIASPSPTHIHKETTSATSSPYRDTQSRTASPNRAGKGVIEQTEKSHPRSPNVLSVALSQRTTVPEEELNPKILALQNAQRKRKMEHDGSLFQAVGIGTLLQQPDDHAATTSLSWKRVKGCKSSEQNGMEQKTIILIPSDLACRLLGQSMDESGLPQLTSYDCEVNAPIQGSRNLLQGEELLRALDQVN
Chain of Nuclear factor NF-kappa-B p105 subunit (Homo sapiens) (P19838 whole entry, looked up): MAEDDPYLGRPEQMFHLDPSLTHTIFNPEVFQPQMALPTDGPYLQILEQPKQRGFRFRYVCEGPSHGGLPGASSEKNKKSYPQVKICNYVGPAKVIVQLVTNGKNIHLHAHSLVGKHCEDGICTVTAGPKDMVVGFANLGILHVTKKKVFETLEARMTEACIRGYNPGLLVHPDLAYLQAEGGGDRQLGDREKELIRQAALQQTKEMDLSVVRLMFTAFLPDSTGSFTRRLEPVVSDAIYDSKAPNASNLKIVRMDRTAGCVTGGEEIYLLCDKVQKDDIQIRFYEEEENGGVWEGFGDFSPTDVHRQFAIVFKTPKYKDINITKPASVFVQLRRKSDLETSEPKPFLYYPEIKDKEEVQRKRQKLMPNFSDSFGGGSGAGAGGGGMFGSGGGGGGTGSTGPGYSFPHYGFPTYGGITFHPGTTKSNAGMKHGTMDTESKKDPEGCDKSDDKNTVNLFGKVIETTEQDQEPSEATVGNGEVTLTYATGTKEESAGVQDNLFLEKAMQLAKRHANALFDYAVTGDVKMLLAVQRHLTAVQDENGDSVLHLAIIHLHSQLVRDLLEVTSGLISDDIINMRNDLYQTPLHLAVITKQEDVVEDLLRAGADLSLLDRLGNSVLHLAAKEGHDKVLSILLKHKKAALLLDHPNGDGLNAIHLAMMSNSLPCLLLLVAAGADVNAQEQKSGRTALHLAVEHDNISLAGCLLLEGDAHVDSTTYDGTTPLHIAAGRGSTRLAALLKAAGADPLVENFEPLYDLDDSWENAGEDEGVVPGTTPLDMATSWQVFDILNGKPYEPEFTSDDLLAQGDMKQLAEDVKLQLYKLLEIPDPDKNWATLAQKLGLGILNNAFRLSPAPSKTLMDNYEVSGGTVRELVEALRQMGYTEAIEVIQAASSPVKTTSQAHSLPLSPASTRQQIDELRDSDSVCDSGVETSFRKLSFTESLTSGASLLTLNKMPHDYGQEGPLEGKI

O=C(Nc1ccccc1)Nc1cnns1
active: [2] 73.7 µM | [3] 50 µM | [5] 83.5 µM | [8] 50 µM | [10] 76.9 µM | [11] 81.5 µM | [12] 69.2 µM | MYC, MYC (gene 4609) 87.7 µM | [14] 91.2 µM | [15] 61.5 µM
inactive: [1] | HGF (gene 3082) | [4] | [6] | [7] | [9] | [13] | [16] | [17]

CNC(=O)/C=C(\C)OP(=O)(OC)OC
not listed: [10] | [16]
inactive: all other assays above

O=C1c2ccccc2C(=O)N1SC(Cl)(Cl)Cl
not listed: [10]
inactive: all other assays above

CNC(=O)Oc1cccc(N=CN(C)C)c1
not listed: [10] | [16]
inactive: all other assays above

CN1CSC(=S)N(C)C1
not listed: [10]
inactive: all other assays above

CCCN(CCOc1c(Cl)cc(Cl)cc1Cl)C(=O)n1ccnc1
inactive: [1] | HGF (gene 3082) | [17]
active: [2] 29.7 µM | [3] 24.4 µM | [4] 50 µM | [5] 24.4 µM | [18] 36.5 µM | [6] 87.1 µM | [7] 62 µM | [8] 12.7 µM | [9] 50 µM | [11] 25.7 µM | [12] 11.7 µM | [13] 57.8 µM | MYC, MYC (gene 4609) 39.5 µM | [14] 80.2 µM | [15] 6.24 µM
